# Source: PubChem (National Center for Advancing Translational Sciences (NCATS))
# Most compounds without a hit are left out; they make up all but 9% or so of the library.
# Lamin A splicing – modulators of lamin A splicing | 200,000 tested, 0.01% active | AID 1487 | Potency, µM (series often up to 46.1 µM), for inactives: at the top dose ratio change, negative = inhibition, hits mostly inhibitors | HeLa LMNA splicing GFP/RFP minigene ratio, 48 h; active = well fitted inhibition curve with a large enough effect in the signal ratio, with a control signal flat, not every such curve was filed as active; inconclusive = small, poorly fitted or top-dose-only effect, or effect the other way, or a change in a side signal; the % refers to the signal ratio; note: % is set by controls: 0 for no effect and ±100 for the full control effect
#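 S3 HeLa stable clones carrying a lamin A-EGFP splicing minigene plus DsRed2 were seeded at 600 cells/well in Opti-MEM with 2% FBS, pin-dosed and incubated 48 h at 37°C. Acumen cytometry (488 nm) gave the GFP/RFP total-intensity ratio.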
# HttQ103 aggreg – reduces HttQ103-GFP aggregates in PC12 cells. 220,000 tested, 1.1% active. PC12 HttQ103-GFP aggregates, Acumen cytometry, 40 h. AID 1688. Potency, µM (doses to about 46.1 µM), without a hit: top-dose activity change, negative = inhibition, hits mostly inhibitors; note: % is set by controls: 0 for no effect and ±100 for the full control effect; nearly all actives have a fitted effect of over 60% in size
#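 Compounds (qHTS titration) were added to PC12 cells expressing an ecdysone-driven HTT exon 1 Q103–GFP fusion after induction with 100 nM tebufenozide. Aggregate formation was measured as GFP objects in cell lysates.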
# HPGD block – inhibitors of human 15-hydroxyprostaglandin dehydrogenase (HPGD); P15428; purified HPGD, NADH fluorescence kinetic, PGE2 substrate; Potency, µM, for inactives: top-dose activity change, negative = inhibition, actives largely listed as inhibitors; 150,000 tested, 4.3% active; AID 894; active = well fitted inhibition curve with a large enough effect, not every such curve was filed as active; inconclusive = small, poorly fitted or top-dose-only effect, or another doubt; inactive = no such curve, though single readings can be large or run the other way; note: % is set by controls: 0 for no effect and ±100 for the full control effect
#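 NADH formation kinetics: reaction with 30 uM PGE2 and 1 mM NAD+ (final), 20 nM enzyme, Tris-HCl pH 8 with Tween 20, after 15 min compound preincubation at room temperature. Fluorescence change, last versus first of five reads.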
# HTT cytoprotect – Huntington cell model cytoprotection by ATP luminescence; PC12 HTT-Q103 induced, cytoprotection, ATP luminescence, 40 h; Potency, µM (series often up to 56.4 µM), inactives show cytoprotection (ATP increase), usual class: activators; 230,000 tested, 0.14% active; note: % of control where 0% means no effect; nearly all actives have a fitted effect of over 45% in size
#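 PC12 cells with ecdysone-inducible HTT exon 1 Q103-GFP, induced with 100 nM tebufenozide and co-treated with library compounds in a dose series (1536-well, 1500 cells/well). Cytoprotection read as ATP content by ATPlite luminescence.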
# ALDH1A1 inh – inhibitors of human aldehyde dehydrogenase 1A1; P00352; Purified ALDH1A1, NADH fluorescence, propionaldehyde substrate; Potency, µM (doses to about 75.3 µM), for the others: at the top dose activity, negative = inhibition, hits mostly inhibitors; 220,000 tested, 7.3% active; AID 1030; active = well fitted inhibition curve with a large enough effect, not every such curve was filed as active; inconclusive = small, poorly fitted or top-dose-only effect, or another doubt; inactive = no such curve, though single readings can be large or run the other way;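 note: plate controls were no enzyme wells and a reference inhibitor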
# Target sequence (P00352 whole entry, looked up): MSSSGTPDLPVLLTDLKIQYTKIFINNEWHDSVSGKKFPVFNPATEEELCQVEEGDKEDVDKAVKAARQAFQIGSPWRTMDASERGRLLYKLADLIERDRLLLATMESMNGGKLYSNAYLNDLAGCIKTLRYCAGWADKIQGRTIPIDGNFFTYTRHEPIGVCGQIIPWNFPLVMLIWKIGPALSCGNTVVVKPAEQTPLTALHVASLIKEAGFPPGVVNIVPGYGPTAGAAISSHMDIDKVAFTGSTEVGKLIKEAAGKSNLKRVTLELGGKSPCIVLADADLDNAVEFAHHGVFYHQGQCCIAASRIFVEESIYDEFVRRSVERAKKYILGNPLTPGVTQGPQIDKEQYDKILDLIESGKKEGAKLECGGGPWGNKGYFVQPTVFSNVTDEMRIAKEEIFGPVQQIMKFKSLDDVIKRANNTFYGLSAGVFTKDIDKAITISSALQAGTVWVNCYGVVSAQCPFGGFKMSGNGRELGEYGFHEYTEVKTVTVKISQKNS
# Luc counter – blocks Kinase-Glo luciferase, a counter-screen artifact; Q27757; Kinase-Glo luciferase, ATP luminescence, 8 min; Potency, µM (titrated, usually from 38.3 µM), inactives show top-dose activity change, negative = inhibition, actives largely listed as inhibitors; 200,000 tested, 0.28% active; AID 1379; note: % is set by controls: 0 for no effect and ±100 for the full control effect; nearly all actives have a fitted effect of over 60% in size
#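 Kinase-Glo luciferase light output from ATP and luciferin was measured with 10 uM ATP, within the enzyme's linear range. Buffer: 50 mM imidazole pH 7.2, 50 mM KCl, 7 mM MgCl2, 0.01% Tween 20, 0.05% BSA; luminescence read after 8 min at ambient temperature.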
# Starred values were filed as active, the others as inactive; ? = inconclusive; nt = not tested or not shown; [ ] = another dose, or the depositor's remark. Unless noted, calls come from the whole dose curve; as a rule, active = well fitted curve in the direction sought with a large enough effect; inconclusive = small, poorly fitted or top-dose-only effect, or another doubt; inactive = no such curve, though single readings can be large; an effect the other way counts as inactive or inconclusive. Potency is the fitted concentration of half-maximal effect.
SMILES,Lamin A splicing,HttQ103 aggreg,HPGD block,HTT cytoprotect,ALDH1A1 inh,Luc counter
O=C(Cc1ccccc1[N+](=O)[O-])NCc1ccc2c(c1)OCO2,5%,-5%,-8%,-3%[10 µM],-2%,-6%
O=C1CC(Nc2ccccc2)C(=O)N1c1ccc(N2CCOCC2)cc1 (configuration not stated),1%,11%,-14%,6%,?,5%
O=C(c1cccc2c1-c1ccccc1/C2=N/O)N1CCCCC1,?,11µM*,-1%,6%,?,3%
Cc1cccc(-c2noc(-c3ccc(Cl)cc3[N+](=O)[O-])n2)c1,?,-10%,14µM*,3%[10 µM],-1%,-4%
O=C(NCC1CCCO1)c1ccc2c(=O)n(Cc3ccc(Cl)cc3)c(=S)[nH]c2c1 (configuration not stated),?,0%,nt,-6%,-1%,0%
Cc1cccc2c(=O)c(C(=O)NCCCN3CCOCC3)c[nH]c12,-2%,-3%,-8%,11%[10 µM],8%,-1%
Cc1ccc(S(=O)(=O)N2CCCC(C(=O)N(Cc3cccs3)C3CC3)C2)cc1 (configuration not stated),?,?,-6%,12%[10 µM],7.1µM*,1%
O=C(c1ccco1)N1CCC2(CCN(Cc3ccncc3)CC2)CC1,nt,nt,-8%,19%,?,-4%
Cc1ccc(-n2c(CNc3ccc(C)c(Cl)c3)n[nH]c2=S)cc1,-7%[46 µM],-19%[9.22 µM],nt,-11%[10 µM],-1%,-2%
O=C(Nc1ccc(-c2nnc3n2CCCCC3)cc1)c1cc2ccccc2o1,-8%,15%,2.2µM*,8%[10 µM],-1%,-4%
NC(=O)COC(=O)CNC(=O)c1cc(Cl)cc([N+](=O)[O-])c1,-8%[46 µM],19%,nt,12%[10 µM],1%,-1%
Nc1ccc(N2CCCCC2)c2nonc12,9%[46 µM],2%[9.22 µM],nt,7%[10 µM],7.9µM*,-7%
CCOC(=O)CSc1nc2cc(C(=O)N3CCCC3)ccc2c(=O)n1Cc1ccccc1,-3%,3%,-5%,5%,25µM*,-4%
O=C(CCc1nc(-c2ccc(Cl)cc2)no1)NCC1CCCO1 (configuration not stated),?,-4%[9.22 µM],nt,0%,35µM*,-2%
O=C(CNC(=O)c1ccncc1)N/N=C/c1cc(Br)ccc1O,-17%,?,-10%,-41%[10 µM],1%,1%
Cc1ccc(-c2nc(CN(C)C)cc(CN(C)C)c2O)cc1,0%,5%,?,-5%,?,2%
COc1ccc(OC)c(S(=O)(=O)Nc2ccc(C(N)=O)cc2)c1,14%,12%,-2%,-9%[0.074 µM],11%,5%
C=CCn1c(C)cc(C(=O)CSc2nc3ccccc3[nH]2)c1C,-15%,?,?,-62%,-8%,-7%
Cc1ccc(C)c(NC2=CC(=O)CC(C)(C)C2)c1C#N,?,11%,-11%,8%,13µM*,-3%
CCOC(=O)c1ccc2c(c1)N(CC(=O)Nc1cc(F)ccc1F)C(=O)c1ccccc1S2,19%[46 µM],nt,nt,nt,nt,nt
COc1ccccc1Nc1nc(-c2sc(NC(=O)c3ccc([N+](=O)[O-])cc3)nc2C)cs1,6%,-14%,-17%,-34%,16µM*,-4%
CCOc1cc(C(=S)N2CCOCC2)ccc1OC(=O)/C=C/c1ccc(OC)c(OC)c1,9%,15%,-29%,-5%[0.074 µM],-12%,2%
COc1ccc(C(C(=O)Nc2ccc(C(C)C)cc2)N(Cc2ccco2)C(=O)CC2NC(=O)NC2=O)cc1 (configuration not stated),nt,-8%,nt,-63%,25µM*,1%
COc1ccc(CCNC(=O)CN2CCC(C)CC2)cc1OC,10%,-2%,-14%,8%,11µM*,-3%
CCCCOc1ccc(Cc2n[nH]c(=S)n2N)cc1,?,-2%,2.5µM*,-9%[10 µM],10%,7%
CCCS(=O)(=O)N1CCC(C(=O)NC2CCCCC2C)CC1 (configuration not stated),4%,4%,nt,-12%,10µM*,nt
COc1ccc(-c2noc(CN3CCOCC3)n2)cc1OC,4%,8%,-2%,-8%,22µM*,-2%
CSc1cccc(NS(=O)(=O)c2ccccc2)c1,-12%,9%,25µM*,1%[1.9 µM],-2%,-1%
Cc1ccnc(NC(=O)c2ccc3c(c2)OCO3)c1,-4%[46 µM],15%[9.22 µM],nt,-74%[10 µM],-11%,13µM*
